Assay results: PubChem BioAssay AID624054 (National Center for Advancing Translational Sciences (NCATS), 2012)
Calls of active or inactive are those of the source.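 How the source made its calls: active means IC50 at or below 10 µM; inconclusive means IC50 above 10 µM but below 20 µM; inactive means IC50 of 20 µM or more.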

biological target: Neuropeptide S receptor (Homo sapiens) (UniProt Q6W5P4); assay: Robust Characterization of cAMP Signal Transduction for Antagonists of the Neuropeptide S Receptor: SAR; conditions: CHO-NPSR cells, NPS-stimulated cAMP, TR-FRET
Text: Neuropeptide S receptor (NPSR), previously known as GPR154, is a recently de-orphanized G protein coupled receptor. Its endogenous ligand is the 20 amino acids peptide Neuropeptide S (NPS). […] NPS and its receptor are found in various tissues. Specifically they are highly expressed in brain areas that have been implicated in modulation of arousal, stress and anxiety. Central administration of NPS in mice produces an unusual profile of activity by inducing wakefulness and arousal, while at the same time suppressing anxiety. Therefore, NPSR may represent a novel drug target for the treatment of sleep and anxiety disorders. To identify NPSR antagonists, we developed a cell-based cAMP assay. NPS can stimulate the production of cAMP in Chinese hamster ovary cells stably expressing NPS receptor. This change in intracellular cAMP level can be detected by a homogeneous LANCE cAMP assay based on the TR-FRET (time resolved fluorescence resonance energy transfer) between a europium-labeled cAMP tracer complex and a cAMP-specific antibody labeled with Alexa Fluor 647. The europium-labeled cAMP tracer complex is formed by the tight interaction between Biotin-cAMP (b-cAMP) and streptavidin labeled with Europium-W8044 chelate (Eu-SA). Light pulse at 320 nm excites the europium of the cAMP tracer and the energy emitted is transferred to the Alexa molecule bound to the cAMP antibody, generating a TR-FRET signal at 665 nm. Residual energy from the europium will produce a light at 620 nm. The native unlabeled cAMP from cell lysates competes with the europium-cAMP tracer for antibody binding and reversely reduces the emission signal of Alexa by interrupting FRET between the two labeled molecules. Both emission signals from the FRET donor (620 nm) and the acceptor (665 nm) can be detected by a plate reader in the TRF mode. Expression of result in fluorescence ratio (665 nm/620 nm) helps to normalize differences due to cell density and reagent dispensing. This assay was successfully optimized to a 1536-well plate format. Select compounds from the primary screen (AID 1461) were chosen for confirmation based on potency, efficacy, SAR, and activity across other assays in PubChem and at NCGC. Other compounds are analogs of active compounds from the primary screen. […]
A Chinese hamster ovary (CHO) cell line stably expressing the NPS receptor (CHO-NPSR) was obtained from Dr. Heilig lab at NIAAA and maintained in F-12 Kaighn's media (Invitrogen, Carlsbad, CA, 21127) supplemented with 10 % FBS, 100 units/ml penicillin, 100 ug/ml streptomycin and 250 ug/ml geneticin at 37C, 5% CO2 in a humidified atmosphere. […] IC50 values were determined from concentration-response data modeled with the standard Hill equation. […]

Neuropeptide S receptor (Homo sapiens), sequence (Q6W5P4 whole entry, looked up): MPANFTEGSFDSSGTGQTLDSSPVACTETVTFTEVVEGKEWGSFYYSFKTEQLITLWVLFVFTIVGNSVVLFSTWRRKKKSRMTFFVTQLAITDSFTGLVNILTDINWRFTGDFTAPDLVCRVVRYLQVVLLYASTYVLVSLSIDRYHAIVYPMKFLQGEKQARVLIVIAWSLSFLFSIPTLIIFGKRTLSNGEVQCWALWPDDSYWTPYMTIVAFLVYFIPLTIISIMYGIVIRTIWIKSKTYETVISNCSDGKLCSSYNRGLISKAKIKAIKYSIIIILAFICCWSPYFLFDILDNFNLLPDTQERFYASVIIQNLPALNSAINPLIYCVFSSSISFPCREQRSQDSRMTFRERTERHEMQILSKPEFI

IC50, active:
Cc1c(P(=S)(c2ccccc2)c2ccccc2)[n+]2ccccc2n1C/C=C/c1ccccc1 22.1 nM
CCC(C)(CCN1CCOCC1)N(Cc1cc2ccccc2n(C)c1=O)C(=O)C1CCCCC1 (centres undefined) 17.6 nM
O=C1OC(c2ccccc2)(c2ccccc2)N2CCN(C(=O)NCc3ccc(F)cc3)CC12 (centres undefined) 208 nM
COc1ccc(C2c3c(ncn(CCN4CCOCC4)c3=N)Oc3ccc4ccccc4c32)cc1OC (centres undefined) 296 nM
